Measurements reported in PMC5540273 (PLoS ONE, 2017).

Assays:
Details in all cases: concentration: 1 μM, replicates: in singlicate; n = 1
PIK3CD = tested on: PIK3CD
PIK3CG = tested on: PIK3CG
PIK4CB = tested on: T1, PIK4CB
T1 construct: gene PI4KB

PIKFYVE = tested on: PIKFYVE
PIM1 = tested on: PIM1
PIM2 = tested on: PIM2
PIM3 = tested on: PIM3
PIP5K1A = tested on: PIP5K1A
PIP5K1C = tested on: PIP5K1C
PIP5K2B = tested on: PIP5K2B
PIP5K2C = tested on: T2, PIP5K2C
T2 construct: gene PIP4K2C

PKAC-alpha = tested on: T3, PKAC-alpha
T3 construct: gene PRKACA

PKAC-beta = tested on: T4, PKAC-beta
T4 construct: gene PRKACB

PKMYT1 = tested on: PKMYT1
PKN1 = tested on: PKN1
PKN2 = tested on: PKN2
PLK1 = tested on: PLK1
PLK2 = tested on: PLK2
PLK3 = tested on: PLK3
PLK4 = tested on: PLK4
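Note: KINOMEscan kinase panel screen.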

O=C(NCCCN1CCCC1=O)c1cnc(NCc2cc(Cl)ccc2Cl)nc1NC1CCNCC1
%Inh (PIK3CD): 0% | %Inh (PIK3CG): 7% | %Inh (PIK4CB): 0% | %Inh (PIKFYVE): 30% | %Inh (PIM1): 0% | %Inh (PIM2): 0% | %Inh (PIM3): 4% | %Inh (PIP5K1A): 0% | %Inh (PIP5K1C): 12% | %Inh (PIP5K2B): 0% | %Inh (PIP5K2C): 2% | %Inh (PKAC-alpha): 0% | %Inh (PKAC-beta): 0% | %Inh (PKMYT1): 0% | %Inh (PKN1): 20% | %Inh (PKN2): 11% | %Inh (PLK1): 0% | %Inh (PLK2): 0% | %Inh (PLK3): 0% | %Inh (PLK4): 5%

O=C(Nc1ccccc1F)NC1CCN(c2ccnc(Nc3ccc(F)cc3)n2)C1 (stereo not shown) [GSK1379722]
%Inh (PIK3CD): 0% | %Inh (PIK3CG): 0% | %Inh (PIK4CB): 100% | %Inh (PIKFYVE): 0% | %Inh (PIM1): 0% | %Inh (PIM2): 0% | %Inh (PIM3): 0% | %Inh (PIP5K1A): 0% | %Inh (PIP5K1C): 45% | %Inh (PIP5K2B): 14% | %Inh (PIP5K2C): 18% | %Inh (PKAC-alpha): 0% | %Inh (PKAC-beta): 0% | %Inh (PKMYT1): 4% | %Inh (PKN1): 0% | %Inh (PKN2): 0% | %Inh (PLK1): 0% | %Inh (PLK2): 0% | %Inh (PLK3): 0% | %Inh (PLK4): 0%

Fc1ccc(-c2ncn(CCCNCc3ccccc3)c2-c2ccncc2)cc1
%Inh (PIK3CD): 3% | %Inh (PIK3CG): 4% | %Inh (PIK4CB): 24% | %Inh (PIKFYVE): 2% | %Inh (PIM1): 10% | %Inh (PIM2): 23% | %Inh (PIM3): 28% | %Inh (PIP5K1A): 0% | %Inh (PIP5K1C): 0% | %Inh (PIP5K2B): 12% | %Inh (PIP5K2C): 3% | %Inh (PKAC-alpha): 26% | %Inh (PKAC-beta): 6% | %Inh (PKMYT1): 27% | %Inh (PKN1): 23% | %Inh (PKN2): 1% | %Inh (PLK1): 0% | %Inh (PLK2): 5% | %Inh (PLK3): 13% | %Inh (PLK4): 32%

Fc1cccc(COc2ccc(Nc3ncnc4sc(-c5ccc[nH]5)cc34)cc2Cl)c1 [GW707818]
%Inh (PIK3CD): 0% | %Inh (PIK3CG): 0% | %Inh (PIK4CB): 0% | %Inh (PIKFYVE): 0% | %Inh (PIM1): 20% | %Inh (PIM2): 0% | %Inh (PIM3): 14% | %Inh (PIP5K1A): 29% | %Inh (PIP5K1C): 46% | %Inh (PIP5K2B): 0% | %Inh (PIP5K2C): 25% | %Inh (PKAC-alpha): 0% | %Inh (PKAC-beta): 0% | %Inh (PKMYT1): 0% | %Inh (PKN1): 32% | %Inh (PKN2): 1% | %Inh (PLK1): 0% | %Inh (PLK2): 7% | %Inh (PLK3): 19% | %Inh (PLK4): 0%

FC(F)(F)c1ccc(-c2nn3ncccc3c2-c2ccnc(Nc3cccc(C(F)(F)F)c3)n2)cc1 [GW828205]
%Inh (PIK3CD): 0% | %Inh (PIK3CG): 0% | %Inh (PIK4CB): 0% | %Inh (PIKFYVE): 0% | %Inh (PIM1): 12% | %Inh (PIM2): 17% | %Inh (PIM3): 32% | %Inh (PIP5K1A): 53% | %Inh (PIP5K1C): 0% | %Inh (PIP5K2B): 0% | %Inh (PIP5K2C): 3% | %Inh (PKAC-alpha): 0% | %Inh (PKAC-beta): 24% | %Inh (PKMYT1): 15% | %Inh (PKN1): 0% | %Inh (PKN2): 0% | %Inh (PLK1): 0% | %Inh (PLK2): 0% | %Inh (PLK3): 18% | %Inh (PLK4): 0%

Cc1ccc(NC(=O)c2cccc(C#N)c2)cc1-c1ccc(C(=O)Nc2ccncc2)cc1 [GSK1398463]
%Inh (PIK3CD): 1% | %Inh (PIK3CG): 0% | %Inh (PIK4CB): 11% | %Inh (PIKFYVE): 0% | %Inh (PIM1): 9% | %Inh (PIM2): 0% | %Inh (PIM3): 0% | %Inh (PIP5K1A): 0% | %Inh (PIP5K1C): 38% | %Inh (PIP5K2B): 23% | %Inh (PIP5K2C): 0% | %Inh (PKAC-alpha): 0% | %Inh (PKAC-beta): 0% | %Inh (PKMYT1): 0% | %Inh (PKN1): 28% | %Inh (PKN2): 0% | %Inh (PLK1): 0% | %Inh (PLK2): 0% | %Inh (PLK3): 0% | %Inh (PLK4): 2%

Nc1nc(-c2ccccn2)c(-c2ccnc3ccccc23)s1 [GW548057]
%Inh (PIK3CD): 0% | %Inh (PIK3CG): 10% | %Inh (PIK4CB): 0% | %Inh (PIKFYVE): 33% | %Inh (PIM1): 0% | %Inh (PIM2): 0% | %Inh (PIM3): 0% | %Inh (PIP5K1A): 54% | %Inh (PIP5K1C): 87% | %Inh (PIP5K2B): 14% | %Inh (PIP5K2C): 57% | %Inh (PKAC-alpha): 0% | %Inh (PKAC-beta): 4% | %Inh (PKMYT1): 0% | %Inh (PKN1): 0% | %Inh (PKN2): 9% | %Inh (PLK1): 0% | %Inh (PLK2): 0% | %Inh (PLK3): 0% | %Inh (PLK4): 14%

O=C(CCO)NCCn1ccc2ncnc(Nc3ccc(Oc4cccc(C(F)(F)F)c4)c(Cl)c3)c21
%Inh (PIK3CD): 0% | %Inh (PIK3CG): 0% | %Inh (PIK4CB): 0% | %Inh (PIKFYVE): 34% | %Inh (PIM1): 0% | %Inh (PIM2): 0% | %Inh (PIM3): 0% | %Inh (PIP5K1A): 0% | %Inh (PIP5K1C): 41% | %Inh (PIP5K2B): 5% | %Inh (PIP5K2C): 26% | %Inh (PKAC-alpha): 0% | %Inh (PKAC-beta): 12% | %Inh (PKMYT1): 10% | %Inh (PKN1): 0% | %Inh (PKN2): 1% | %Inh (PLK1): 0% | %Inh (PLK2): 0% | %Inh (PLK3): 0% | %Inh (PLK4): 0%
